Most compounds without a hit are left out; they make up all but 19% or so of the library.
ELG1 DNA repair: ELG1-dependent DNA repair inhibition. HEK293T ELG1-luciferase reporter, luminescence, 16 h; DNA damage induced by 5-fluorouridine. Potency, µM (doses to about 46.1 µM), usual class: inhibitors. actives 2.3% (n = 330,000); further: nearly all actives have a fitted effect of over 55% in size
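HEK293T cells expressing luciferase-tagged ELG1 (2,000/well) received 5-Fluorouridine plus compound or DMSO for 16 hr at 37 °C. Luciferase was read by ONE-Glo luminescence after 30 min at room temperature.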
TDP1 block: TDP1 (human) enzyme inhibition | Q9NUW8 | recombinant TDP1, AlphaScreen DNA substrate cleavage | Potency, µM (highest dose often 130 µM), usual class: inhibitors | actives 0.28% (n = 350,000) | AID 485290; further: nearly all actives have a fitted effect of over 40% in size
Target sequence (Q9NUW8 whole entry, looked up): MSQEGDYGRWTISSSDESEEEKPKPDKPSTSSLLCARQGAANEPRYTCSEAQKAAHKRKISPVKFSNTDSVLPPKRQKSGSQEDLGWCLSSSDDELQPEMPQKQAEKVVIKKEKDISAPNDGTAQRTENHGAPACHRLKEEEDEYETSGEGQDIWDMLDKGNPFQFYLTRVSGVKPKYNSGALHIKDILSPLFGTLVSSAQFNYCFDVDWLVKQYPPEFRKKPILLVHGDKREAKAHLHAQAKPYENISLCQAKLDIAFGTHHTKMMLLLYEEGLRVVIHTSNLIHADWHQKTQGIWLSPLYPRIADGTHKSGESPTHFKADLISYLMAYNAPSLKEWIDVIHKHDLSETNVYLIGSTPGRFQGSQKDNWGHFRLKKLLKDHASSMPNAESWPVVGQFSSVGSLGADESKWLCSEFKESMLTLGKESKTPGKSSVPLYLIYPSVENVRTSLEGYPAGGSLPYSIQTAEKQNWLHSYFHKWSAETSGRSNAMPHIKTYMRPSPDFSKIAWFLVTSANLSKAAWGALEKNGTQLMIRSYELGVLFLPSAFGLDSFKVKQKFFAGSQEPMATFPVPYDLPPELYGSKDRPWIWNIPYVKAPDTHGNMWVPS
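Steps: enzyme plus compound, 15 min RT; add biotin/phosphotyrosine-FITC oligonucleotide (15 nM final), react 5 min; add donor/acceptor beads (10 ug/ml final), 10 min; read AlphaScreen. Tdp1 at 1 nM final.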
DT40 TDP1 no CPT: qHTS for Inhibitors of human tyrosyl-DNA phosphodiesterase 1 (TDP1): qHTS in cells in absence of CPT; DT40 Tdp1-/- hTDP1 cells, no CPT, ATP luminescence, 48 h; AID 686978, 2013; actives 15% (n = 420,000); Potency, µM (titrated, usually from 46.2 µM), most hits filed as inhibitors; further: nearly all actives have a fitted effect of over 55% in size
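Luminescent ATP content (CellTiter-Glo) served as the growth readout. Knockout chicken DT40 cells expressing human TDP1 were exposed to compounds without camptothecin for a minimum 48 hr at 37 °C.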
TDP1 cell CPT: DT40-hTDP1 cell growth loss with CPT; Potency, µM (series often up to 46.2 µM), hits mostly inhibitors; chicken DT40 Tdp1-/-;hTDP1 cells + 20 nM CPT, ATP luminescence, 48 h; actives 12% (n = 420,000); further: nearly all actives have a fitted effect of over 55% in size
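Cell growth measured by CellTiter-Glo luminescence after a minimum 48 h, 37 C compound exposure with 20 nM CPT in Tdp1-knockout DT40 cells stably expressing hTDP1, seeded 400/well; qHTS titration format.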
IL1B secr inh: inhibitors of inflammasome signaling (IL-1 beta secretion) | THP-1 LPS/ATP IL-1B secretion, AlphaLISA, 16 h; active compounds read low | activity change, % at 57.5 µM | actives 4.7% (n = 360,000); in the data active means activity change below about -50%; inconclusive means mostly about -30% to -49%
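THP-1 cells pretreated 1 hr with compounds (up to 57.5 uM final), then stimulated with LPS (250 ng/mL final) plus ATP (1.25 mM final); secreted IL-1B measured by AlphaLISA after 16 hr, decreased signal indicating inhibition.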
Giardia kill: Giardia lamblia killing; Giardia lamblia trophozoite viability; activity change, % at 7.66 µM, hits read low; actives 0.15% (n = 340,000); AID 540267; in the data active means activity change below about -80%; inconclusive means between about -30% and that limit;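 further: parasites exposed to compound for two days anaerobically before the ATP read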
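Giardia trophozoites, 100 cells per well, were exposed to compounds for 48 hrs at 37 deg C under anaerobic conditions; viability was then read as ATP content by bioluminescence after 15-30 min at room temperature.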
ELG1 FLuc counter: luciferase inhibition in cell-free luciferin readout for ELG1 hits | Potency, µM (highest dose often 46.1 µM), usual class: inhibitors | actives 3% (n = 350) | cell-free firefly luciferase luminescence counter-screen, ViewLux | shares compounds with ELG1 DNA repair | AID 624247
ELG1 Luc conf: confirmation of human ELG1-dependent DNA repair inhibitors; actives 68% (n = 670); HEK293T ELG1-luciferase levels, luminescence; cells co-treated with 5-fluorouridine; AID 624248; Potency, µM (highest dose often 46.1 µM), usual class: inhibitors; shares compounds with ELG1 DNA repair; further: nearly all actives have a fitted effect of over 55% in size
ELG1-Luc MMS: inhibits ELG1-dependent repair under MMS stimulation in HEK293T cells | AID 624249 | HEK293T luciferase-tagged ELG1 level, MMS stimulated | actives 53% (n = 670) | shares compounds with ELG1 DNA repair | Potency, µM (doses to about 46.1 µM), actives largely listed as inhibitors; further: nearly all actives have a fitted effect of over 60% in size
ELG1 5FU viab: confirmation of ELG1 repair inhibitors: viability with 5FU | shares compounds with ELG1 DNA repair | cell viability with 5-FU, ELG1-dependent repair | Potency, µM (titrated, usually from 46.1 µM), most hits filed as cytotoxic | 670 tested, under 10 active | AID 624250;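 further: ELG1-luc HEK293T cells cotreated with 5-fluorouridine at 10 µM final; viability measured 16 h after compound addition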
ELG1 MMS viab: confirmation of ELG1 repair inhibitors: viability with MMS; Potency, µM (doses to about 46.1 µM), actives largely listed as cytotoxic; actives 33% (n = 670); shares compounds with ELG1 DNA repair; Cell viability with MMS, ELG1-dependent DNA repair;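 further: ELG1-luc HEK293T cells co-treated with 10 µM MMS; viability read 16 h after compound addition; nearly all actives have a fitted effect of over 60% in size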
ELG1 unstim viab: affects unstimulated cell viability, ELG1 hit counter-screen | shares compounds with ELG1 DNA repair | AID 624252 | actives 8% (n = 900) | Potency, µM (titrated, usually from 45.9 µM), most hits filed as cytotoxic | cell viability counter-screen, unstimulated, luminescence;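 further: compound exposure lasted 16 hours before reading; nearly all actives have a fitted effect of over 55% in size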
FLuc biochem: firefly luciferase inhibition counter-screen. actives 10% (n = 350). shares compounds with ELG1 DNA repair. Potency, µM (titrated, usually from 57.5 µM), hits mostly inhibitors. purified firefly luciferase, luminescence counter-screen
Each line names hits and unclear results; the compound was inactive in the other large screens (follow-up assays come after a bar, where shown). Unless noted, the call rests on the fitted dose curve; in most records, active means well fitted curve in the direction sought with a large enough effect; inconclusive means small, poorly fitted or top-dose-only effect, or another doubt; inactive means no such curve, though single readings can be large; an effect the other way counts as inactive or inconclusive.

CCOC(=O)c1[nH]c2cc(OC)c(OC)cc2c1NC(=O)CN1CCN(c2ccc(OC)cc2)C(C)C1 (stereo not given)	ELG1 DNA repair 1.3µM (no result: DT40 TDP1 no CPT, TDP1 cell CPT, IL1B secr inh, Giardia kill) | ELG1 FLuc counter inconclusive | ELG1 Luc conf 3.24µM | ELG1-Luc MMS 36.3µM | ELG1 5FU viab inconclusive | ELG1 MMS viab inconclusive | ELG1 unstim viab 40.7µM | FLuc biochem inactive
COC(=O)c1[nH]c2ccc(C)cc2c1NC(=O)CN1CCN(c2ccccc2)CC1	ELG1 DNA repair 18.4µM, DT40 TDP1 no CPT 23.1µM, TDP1 cell CPT 16.4µM | ELG1 FLuc counter inconclusive | ELG1 Luc conf 12.6µM | ELG1-Luc MMS 17.7µM | ELG1 5FU viab inconclusive | ELG1 MMS viab inconclusive | ELG1 unstim viab 25µM | FLuc biochem inactive
O=C(Cc1nc2ccccc2[nH]1)c1ccc([N+](=O)[O-])cc1	ELG1 DNA repair inconclusive, DT40 TDP1 no CPT inconclusive, TDP1 cell CPT inconclusive
CC(NC(=O)Nc1ccc(Br)cc1)C(C)(C)C (stereo not given)	ELG1 DNA repair inconclusive, DT40 TDP1 no CPT inconclusive, TDP1 cell CPT inconclusive
COc1ccc(S(=O)(=O)N2CCOC2CNC(=O)C(=O)NCCCN2CCOCC2)cc1 (stereo not given)	none
COc1ccc(CNC(=O)c2ccc(-c3nc(CSc4ccc(C)cc4)c(C)o3)cc2)cc1OC	none (no result: ELG1 DNA repair, IL1B secr inh, Giardia kill)
COc1cc2c(cc1OC)C(COc1ccc3c(C)cc(=O)oc3c1)N(C(=O)c1ccco1)CC2 (stereo not given)	ELG1 DNA repair 2.31µM, DT40 TDP1 no CPT 20.6µM, TDP1 cell CPT inconclusive | ELG1 FLuc counter inactive | ELG1 Luc conf 5.61µM | ELG1-Luc MMS 22.3µM | ELG1 5FU viab inactive | ELG1 MMS viab inconclusive | ELG1 unstim viab inconclusive | FLuc biochem inactive
CCS(=O)(=O)N1CCN(Cc2c[nH]c3ccccc23)CC1	TDP1 block inconclusive, TDP1 cell CPT inconclusive
COC(=O)c1[nH]c2ccc(C)cc2c1NC(=O)C(C)N1CCN(C2CCCCC2)CC1 (stereo not given)	DT40 TDP1 no CPT inconclusive | ELG1 FLuc counter inactive | ELG1 Luc conf 1.12µM | ELG1-Luc MMS inconclusive | ELG1 5FU viab inactive | ELG1 MMS viab inactive | ELG1 unstim viab inconclusive | FLuc biochem inactive
N#Cc1ccsc1NC(=O)CSc1nncs1	ELG1 DNA repair inconclusive | ELG1 unstim viab inactive
COc1cc(CNCc2cccc(OC)c2OC)cc(OC)c1	ELG1 DNA repair inconclusive, DT40 TDP1 no CPT inconclusive, TDP1 cell CPT inconclusive (no result: TDP1 block)
COc1ccc(S(=O)(=O)N2CCC3(CC2)OCCN3S(=O)(=O)c2ccc(OC)cc2)cc1	DT40 TDP1 no CPT inconclusive, TDP1 cell CPT inconclusive (no result: TDP1 block)
Nc1ccccc1NC(=O)c1ccc(CNC(=O)OCc2cccnc2)cc1	none (no result: ELG1 DNA repair, DT40 TDP1 no CPT, TDP1 cell CPT, IL1B secr inh, Giardia kill) | ELG1 FLuc counter inactive | ELG1 unstim viab inconclusive | FLuc biochem inactive

Assay outcomes: PubChem BioAssay, National Center for Advancing Translational Sciences (NCATS)
